Measurements taken from the supplement of paper PMC6555819.

Key:
Experiment in all cases: PBM binding z-score (relative to random genomic background probes); higher = stronger binding; sequences stand for … in GC…GCGATTGACAGCGTAGAATGAAGG
[1] = tested on: FXR:RXRa (NR concentration 270 nM, RXRa partner concentration 90 nM)
Summary of the method: (§1)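 Scanned fluorescence from custom Agilent 4×180K protein-binding microarrays was regression-normalized. Binding z-scores use random background probes as reference. Ligand-free nuclear receptor dimers were incubated on the arrays for 1 h and detected with antibodies against each partner (one per run).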

[2] = tested on: LXRa:RXRa (NR concentration 270 nM, RXRa partner concentration 90 nM)
Summary of the method: as §1

[3] = tested on: LXRa homodimer (NR concentration 270 nM)
Summary of the method: as §1

[4] = tested on: LXRb:RXRa (NR concentration 270 nM, RXRa partner concentration 90 nM)
Summary of the method: as §1

[5] = tested on: LXRb homodimer (NR concentration 270 nM)
Summary of the method: as §1

[6] = tested on: PPARa:RXRa (NR concentration 270 nM, RXRa partner concentration 90 nM)
Summary of the method: as §1

[7] = tested on: PPARg:RXRa (NR concentration 180 nM, RXRa partner concentration 90 nM)
Summary of the method: as §1

[8] = tested on: PPARg:RXRa 270nM:90nM, anti-RXR (NR concentration 270 nM, RXRa partner concentration 90 nM)
Summary of the method: as §1

[9] = tested on: PPARg:RXRa 30nM:10nM, anti-RXR (NR concentration 30 nM, RXRa partner concentration 10 nM)
Summary of the method: as §1

[10] = tested on: PPARg:RXRa 90nM:30nM, anti-RXR (NR concentration 90 nM, RXRa partner concentration 30 nM)
Summary of the method: as §1

[11] = tested on: PPARg:RXRa DBDmut IVT, anti-RXR (DBD mutation: RXRa K156A/R161A, NR concentration 270 nM, RXRa partner concentration 90 nM)
Summary of the method: as §1

[12] = tested on: PPARg:RXRa IVT, anti-PPARg (NR concentration 270 nM, RXRa partner concentration 90 nM)
Summary of the method: as §1

[13] = tested on: PPARg DBDmut:RXRa IVT, anti-PPARg (DBD mutation: PPARg1 K132A/R137A, NR concentration 270 nM, RXRa partner concentration 90 nM)
Summary of the method: as §1

[14] = tested on: PPARg DBDmut IVT, anti-PPARg (DBD mutation: PPARg1 K132A/R137A, NR concentration 270 nM)
Summary of the method: as §1

[15] = tested on: PPARg homodimer (NR concentration 180 nM)
Summary of the method: as §1

[16] = tested on: PXR:RXRa (NR concentration 270 nM, RXRa partner concentration 90 nM)
Summary of the method: as §1

[17] = tested on: PXR homodimer (NR concentration 270 nM)
Summary of the method: as §1

[18] = tested on: RARa:RXR (NR concentration 270 nM, RXRa partner concentration 90 nM)
Summary of the method: as §1

[19] = tested on: RARa homodimer (NR concentration 270 nM)
Summary of the method: as §1

[20] = tested on: RARb:RXRa (NR concentration 270 nM, RXRa partner concentration 90 nM)
Summary of the method: as §1

| Sequence | PBM binding z-score [1] | PBM binding z-score [2] | PBM binding z-score [3] | PBM binding z-score [4] | PBM binding z-score [5] | PBM binding z-score [6] | PBM binding z-score [7] | PBM binding z-score [8] | PBM binding z-score [9] | PBM binding z-score [10] | PBM binding z-score [11] | PBM binding z-score [12] | PBM binding z-score [13] | PBM binding z-score [14] | PBM binding z-score [15] | PBM binding z-score [16] | PBM binding z-score [17] | PBM binding z-score [18] | PBM binding z-score [19] | PBM binding z-score [20] |
| --- | --- | --- | --- | --- | --- | --- | --- | --- | --- | --- | --- | --- | --- | --- | --- | --- | --- | --- | --- | --- |
| CTTTACGGGTCACGAGGTTATAGCACGACGAGCG | 7.21 | 5.4 | 1.34 | 4.38 | 0.444 | 6.35 | 8.06 | 7.02 | 4.31 | 6.25 | 5.55 | 6.46 | 1.86 | 2.29 | 2.93 | 4.96 | 0.279 | 6.19 | 0.513 | 4.81 |
| TCTATTAGTTGAAGGGCGACCGACGAGTCCGTTT | 0.994 | 1.03 | 0.292 | 0.778 | 0.384 | 0.661 | -0.000303 | 2.13 | 3.99 | 2.9 | 2.51 | 0.299 | 0.865 | 1.2 | 0.852 | 0.655 | 0.886 | 0.0781 | 0.844 | 0.714 |
| ACAATTAGTTGAGACGAGGGCAACCGATAGGTTG | 0.779 | 0.374 | 0.178 | 0.228 | -0.183 | 0.503 | 0.794 | 0.375 | 0.274 | 0.45 | -0.0279 | 0.475 | 0.916 | 0.299 | 0.566 | 1.37 | 0.711 | 1.13 | 0.878 | 1.14 |
| GCTAGCAGGCCATTTGGGTCACTTAATGACGGGC | 0.0717 | -0.185 | -0.464 | -0.142 | -0.905 | 1.16 | 0.67 | 0.681 | -0.515 | 0.00792 | 1.56 | 1.89 | -0.44 | -0.938 | -0.528 | 0.407 | -0.077 | 0.758 | -1.06 | 1.3 |
| CCTAACGGGTCACTCCAGGTTATAGCATCGGAGT | 3.94 | 7.24 | 1.46 | 4.81 | 0.101 | 3.5 | 2.32 | 2.54 | 0.338 | 1.43 | 1.88 | 2.52 | -0.282 | -0.298 | 1.23 | 4.32 | 0.412 | 2.86 | 0.233 | 3.15 |
| CCTCGGAGGACAGCAGGAGGTCAGAGCTGCCAGA | 0.706 | 1.02 | 0.292 | 0.728 | -0.764 | 1.48 | -0.245 | -0.0312 | -1.08 | -0.248 | -0.448 | -0.212 | -1.03 | -2.54 | 1.7 | 1.55 | 0.245 | 1.79 | 0.518 | 2.62 |
| CCTTCTGGGCCAAGGTCATTGATCAGTCAAAGCA | 2.83 | 2.99 | 0.639 | 2.84 | -0.27 | 3.75 | 3.12 | 4.15 | 1.37 | 3.57 | 3.79 | 4.03 | -0.283 | -0.969 | 1.45 | 3.33 | 1.12 | 3.11 | -0.215 | 3.39 |
| ATCTCTAGGTAAAAGTTCATTGAATCCCGAGGAT | 2.13 | 3.38 | 4.04 | 2.13 | 1.06 | 4.7 | 8.45 | 7.53 | 7.5 | 8.69 | 1.93 | 3.85 | 1.8 | 0.918 | 1.37 | 3.67 | 3.67 | 2.6 | 0.624 | 2.84 |
| CAAGCTAGGTCAAGGTCAAAGTCGGTTTGTGCCA | 6.4 | 5.71 | 4.42 | 4.74 | 1.37 | 5.36 | 5.58 | 5.39 | 2.37 | 4.73 | 4.41 | 5.17 | -0.662 | 0.302 | 3.54 | 5.15 | 1.35 | 5.06 | 1.43 | 5.2 |
| TGGAGTAGGTTACCAATGGGGCATTCAGCTTTCT | -0.0639 | 1.5 | -0.0874 | 1.12 | 0.179 | 1.61 | 1.8 | 2.14 | 0.743 | 1.59 | 4.44 | 4.65 | 0.93 | 1.38 | 1.1 | 0.359 | -0.17 | 0.243 | 0.592 | 1.21 |
| GCTAGCAGGCCATTTGGGTCACTCATTGACGGGC | 0.033 | -0.0107 | -0.528 | -0.128 | -0.903 | 1 | 0.357 | 0.27 | -0.512 | -0.18 | 1.91 | 1.84 | -1.26 | -0.505 | -0.295 | 0.252 | -0.137 | 0.652 | -0.74 | 1.26 |
| CTCGAAAGGTCGTGCTCATGTGAGTATACCAAAC | 5.17 | 3.72 | 0.36 | 3.54 | 0.234 | 5.08 | 2.86 | 3.9 | 0.836 | 2.6 | 1.04 | 1.63 | 0.526 | 0.798 | 1.16 | 3.17 | 0.0761 | 4.03 | 0.231 | 4.13 |
| TAGCCTAGGTCTTGCGGGCCAGTATAGTGTCGGC | -0.844 | -0.906 | -0.807 | -1.17 | -1.2 | -0.636 | -0.663 | -0.775 | -0.745 | -1.05 | -0.581 | -0.0643 | -0.303 | -0.84 | -1.39 | -1.05 | -1.29 | -0.863 | -1.17 | -0.327 |
| TCTGGTAGGTCAACGATGGTCAGCTAATCTGCTA | 4.45 | 3.6 | 0.986 | 2.55 | 0.479 | 4.35 | 4.4 | 4.54 | 3.78 | 4.32 | 5.2 | 5.77 | 1.81 | 0.722 | 2.39 | 2.25 | 0.21 | 2.78 | 0.843 | 4.16 |
| ATCTCTAGGTAAAAGTTCAGTTAATCCCGAGGAT | 1.31 | 1.89 | 1.81 | 1.34 | 1.19 | 4.56 | 8.35 | 7.9 | 8.17 | 8.69 | 1.85 | 3.99 | 1.85 | 1.29 | 2.13 | 2.28 | 2.02 | 1.85 | 1.39 | 2.24 |
